Measured values taken from PubChem BioAssay (NCATS).
“And” between values parts separate entries of the source, which are not always exact repeats. Identical values can stand only once. Results filed as inconclusive are left out. The source made the active and inactive calls. Unless noted, calls follow the shape of the full dose curve.

Experiment: Confirmation and Secondary Assay for Modulators of Hemoglobin Beta Chain Splicing at IVS2 705 locus (AID 930; active = well fitted activation curve with a large enough effect;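 also: HeLa cells stably expressing the EGFP-705 splicing reporter; GFP fluorescence per well restored by corrected splicing of the IVS2-705 intron in EGFP; % of control where 0% means no effect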)
Details: HeLa EGFP-705 splicing reporter, GFP fluorescence, 48 h; series mostly up to 38.3 µM
Procedure, shortened: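 Splice-correction reporter: EGFP cDNA split by beta-globin intron 2 bearing the 705 mutation, stably in HeLa. Compound incubation 2 days, 37C; fluorescent objects 5-250 µm summed per well.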

outcome, inactive:
COC(=O)c1c(OC)cc2c(c1C)Oc1c(Cl)c(OC(C)=O)c(Cl)c(C)c1C(=O)O2
COc1ccc2c(c1)OCc1c-2oc2cc(OC)ccc12
CC1=CC2C(CC1=O)C(C)=CCC2C(C)C (stereo not drawn)
CC(=O)Oc1ccc2c(c1C(C)C)CCC1C(C)(C)CCC[C@@]21C (stereo partly drawn)
COc1cc(C/C=C/c2ccccc2)c(OC)cc1O
COC(=O)CCCOc1ccc(Cl)cc1Cl
C#C[C@]1(OC(C)=O)CCC2C3CCC4=CC(=O)CCC4C3CC[C@]21C (stereo partly drawn)
COC(=O)c1c(OC)cc2c(c1C)Oc1c(Cl)c(O)c(Cl)c(C)c1C(=O)O2
CCOC(=O)c1c(C)cc(OC)cc1O
COc1cccc(-c2cncnc2NCc2ccc(OC)cc2OC)c1
CN(Cc1ccco1)c1nc(-c2ccccc2Cl)nc2ccccc12
COc1cc(-c2coc3cc(OCc4ccccc4)c(OC)c(O)c3c2=O)cc(O)c1OC
CC(=O)OC1CC2C(C)(C)CCC(=O)[C@@]2(C)C2CC[C@@]3(C)C(c4ccoc4)OC(=O)C4OC43[C@]12C (stereo partly drawn)
CC(=O)OC1CCC23CC1(C)CCC2C(C)(C)CC3OC(C)=O (stereo not drawn)
O=C(O)c1cc(O)c2c(c1)C(=O)c1cc(O)cc(O)c1C2=O
COc1ccc(-c2cc(=O)c3c(OC)c(OC)c(OC)c(OC)c3o2)cc1
COc1ccc2c(c1)OCC(Cc1ccc(OC)c(OC(C)=O)c1)C2=O (stereo not drawn)
CC(=O)OC1CC[C@]2(C)C(CC(OC(C)=O)[C@@]3(C)C4=CC(=O)OC(c5ccoc5)[C@]4(C)CCC23)C1(C)C (stereo partly drawn)
COc1cccc(-c2nc(Nc3ccncc3)c3ccccc3n2)c1
N[C@H](C(=O)O)C(O)C(O)C(O)CO (stereo partly drawn)
NCC1OC(n2cnc3c(=O)[nH]c(N)nc32)C(O)C1O (stereo not drawn)
COc1ccccc1CNc1ncnc2ccc(-c3cccnc3)cc12
CC1(C)C(O)CC[C@]2(C)C1CC[C@@]1(C)C2C(=O)C=C2[C@@H]3C[C@@](C)(C(=O)O)CC[C@@]3(C)CCC21C (stereo partly drawn)
O=c1c(O)c(-c2ccc(O)c(O)c2)oc2c(OC3OC(CO)C(O)C(O)C3O)c(O)cc(O)c12 (stereo not drawn)
CC1(C)C=CC(=O)[C@]2(C)C1CC(=O)[C@]1(C)C2CC[C@@]2(C)C(c3ccoc3)OC(=O)C3OC321 (stereo partly drawn)
O=C1CC[C@@]23/C=C/C(=O)NCCCCNCCCNC(=O)/C=C/c4ccc(c2c4)OC3C1 (stereo partly drawn)
COc1ccc2c(c1)OC/C(=C/c1ccc(O)c(O)c1)C2=O
CN(Cc1ccco1)c1nc(-c2cccc(C#N)c2)nc2ccccc12
COc1ccc(C(=O)O)c(O)c1OC

Experiment: qHTS Assay for Lipid Storage Modulators (AID 1519); also: % is scaled to controls: 0 for no effect and ±100 for the full control effect
Details: Drosophila S3 cells, BODIPY lipid droplet/cell ratio, laser cytometry; at 57.5 µM (top of the series); cells loaded with oleic acid
Procedure, shortened: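 Cells seeded at 5,000 per well were treated with compounds over a concentration series and loaded with oleic acid (400 uM, as added). Lipid droplet fluorescence (488 nm excitation, 500-530 nm channel) was read by laser-scanning cytometry and normalized to 20 uM Triacsin C.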

Activity change, negative = inhibition, inactive:
COC(=O)c1c(OC)cc2c(c1C)Oc1c(Cl)c(OC(C)=O)c(Cl)c(C)c1C(=O)O2 5.48%
N#C/C(=C\c1ccc(O)c(O)c1)C(=O)NCCCCc1ccccc1 -2.23%
CC(=O)Oc1ccc2c(c1)CCC1C2CC[C@]2(C)C(OC(C)=O)CCC12 (stereo partly drawn) -2.53%
COc1ccc2c(c1)OCc1c-2oc2cc(OC)ccc12 8.22%
O=c1cc(-c2ccc(O)c(O)c2)oc2cc(OC3OC(CO)C(O)C(O)C3O)cc(O)c12 (stereo not drawn) 7.95%
Cc1ccccc1-c1ccc2ncnc(N(C)Cc3ccco3)c2c1 2.17%
CC1=CC2C(CC1=O)C(C)=CCC2C(C)C (stereo not drawn) 1.38%
CC(=O)Oc1ccc2c(c1C(C)C)CCC1C(C)(C)CCC[C@@]21C (stereo partly drawn) 2.03%
COc1cc(C/C=C/c2ccccc2)c(OC)cc1O 1.85%
COC(=O)CCCOc1ccc(Cl)cc1Cl 5.51%
C#C[C@]1(OC(C)=O)CCC2C3CCC4=CC(=O)CCC4C3CC[C@]21C (stereo partly drawn) -18.5%
COC(=O)c1c(OC)cc2c(c1C)Oc1c(Cl)c(O)c(Cl)c(C)c1C(=O)O2 6.08%
CCOC(=O)c1c(C)cc(OC)cc1O -10.6%
COc1cccc(-c2cncnc2NCc2ccc(OC)cc2OC)c1 7.71%
CC1(C)[C@@H](O)CC[C@]2(C)C3C(=O)C=C4C5C[C@@](C)(C(=O)O)CC[C@]5(C)CC[C@@]4(C)[C@]3(C)CC[C@@H]12 (stereo partly drawn) 2.84%
CN(Cc1ccco1)c1nc(-c2ccccc2Cl)nc2ccccc12 11.9%
COc1cc(-c2coc3cc(OCc4ccccc4)c(OC)c(O)c3c2=O)cc(O)c1OC -4.72%
CC(=O)OC1CC2C(C)(C)CCC(=O)[C@@]2(C)C2CC[C@@]3(C)C(c4ccoc4)OC(=O)C4OC43[C@]12C (stereo partly drawn) 2.56%
CC(=O)OC1CCC23CC1(C)CCC2C(C)(C)CC3OC(C)=O (stereo not drawn) 2.71%
O=C(c1cccc(F)c1)N1CCC[C@@]2(CCN(C(c3ccccc3)c3ccccc3)C2)C1 -11.6%
COc1ccc2c(c1)[C@@]1(C)CCC[C@](C)(CO)C1CC2 (stereo partly drawn) 8.34%
O=C(O)c1cc(O)c2c(c1)C(=O)c1cc(O)cc(O)c1C2=O 8.22%
COc1ccc(-c2cc(=O)c3c(OC)c(OC)c(OC)c(OC)c3o2)cc1 -5.75%
COc1ccc(-c2nc3cnc(Nc4cccc(OC)c4)nc3n(CCC#N)c2=O)cc1 -18.1%
COc1ccc2c(c1)OCC(Cc1ccc(OC)c(OC(C)=O)c1)C2=O (stereo not drawn) 2.81%
CC(=O)OC1CC[C@]2(C)C(CC(OC(C)=O)[C@@]3(C)C4=CC(=O)OC(c5ccoc5)[C@]4(C)CCC23)C1(C)C (stereo partly drawn) -24.5% and -12.6% and 0.61%
O=c1c(-c2ccccc2)coc2cc(O)cc(O)c12 13.9%
COc1cccc(-c2nc(Nc3ccncc3)c3ccccc3n2)c1 -7.83%
N[C@H](C(=O)O)C(O)C(O)C(O)CO (stereo partly drawn) 2.74%
NCC1OC(n2cnc3c(=O)[nH]c(N)nc32)C(O)C1O (stereo not drawn) 2.55%
COc1ccccc1CNc1ncnc2ccc(-c3cccnc3)cc12 3.28%
CC1(C)C(O)CC[C@]2(C)C1CC[C@@]1(C)C2C(=O)C=C2[C@@H]3C[C@@](C)(C(=O)O)CC[C@@]3(C)CCC21C (stereo partly drawn) 9.4%
O=c1c(O)c(-c2ccc(O)c(O)c2)oc2c(OC3OC(CO)C(O)C(O)C3O)c(O)cc(O)c12 (stereo not drawn) 0.918%
CC1(C)C=CC(=O)[C@]2(C)C1CC(=O)[C@]1(C)C2CC[C@@]2(C)C(c3ccoc3)OC(=O)C3OC321 (stereo partly drawn) -11.5%
COc1c(-c2ccc(O)c(O)c2)oc2cc(O)cc(O)c2c1=O 0.206%
O=C1CC[C@@]23/C=C/C(=O)NCCCCNCCCNC(=O)/C=C/c4ccc(c2c4)OC3C1 (stereo partly drawn) 2.57%
COc1ccc2c(c1)OC/C(=C/c1ccc(O)c(O)c1)C2=O 9.34%
CN(Cc1ccco1)c1nc(-c2cccc(C#N)c2)nc2ccccc12 10.1%
COc1ccc(C(=O)O)c(O)c1OC 7.29%
